Laboratory results taken from ChEMBL document CHEMBL3988442, “University of Dundee, Small-Polar-MMV Screening Library” (2021).
For some of these results: Results with a measured potency or affinity are listed apart.

Assays:
Design in all cases: scale not given: direction of the effect not stated beside the values
[1] = target: Protein translocase subunit SecA (Escherichia coli (strain K12)) (UniProt P10408); test: Assay to Identify E. coli SecA ATPase Inhibitors; type: functional; conditions: 30 µM
[2] = target: T1, Ubiquitin-activating enzyme e1, putative (Leishmania donovani (strain BPK282A1)) (UniProt E9BSI1); test: Leishmania donovani Ubiquitin Activating Enzyme (LdE1); type: functional; conditions: 30 µM
T1 sequence (whole entry): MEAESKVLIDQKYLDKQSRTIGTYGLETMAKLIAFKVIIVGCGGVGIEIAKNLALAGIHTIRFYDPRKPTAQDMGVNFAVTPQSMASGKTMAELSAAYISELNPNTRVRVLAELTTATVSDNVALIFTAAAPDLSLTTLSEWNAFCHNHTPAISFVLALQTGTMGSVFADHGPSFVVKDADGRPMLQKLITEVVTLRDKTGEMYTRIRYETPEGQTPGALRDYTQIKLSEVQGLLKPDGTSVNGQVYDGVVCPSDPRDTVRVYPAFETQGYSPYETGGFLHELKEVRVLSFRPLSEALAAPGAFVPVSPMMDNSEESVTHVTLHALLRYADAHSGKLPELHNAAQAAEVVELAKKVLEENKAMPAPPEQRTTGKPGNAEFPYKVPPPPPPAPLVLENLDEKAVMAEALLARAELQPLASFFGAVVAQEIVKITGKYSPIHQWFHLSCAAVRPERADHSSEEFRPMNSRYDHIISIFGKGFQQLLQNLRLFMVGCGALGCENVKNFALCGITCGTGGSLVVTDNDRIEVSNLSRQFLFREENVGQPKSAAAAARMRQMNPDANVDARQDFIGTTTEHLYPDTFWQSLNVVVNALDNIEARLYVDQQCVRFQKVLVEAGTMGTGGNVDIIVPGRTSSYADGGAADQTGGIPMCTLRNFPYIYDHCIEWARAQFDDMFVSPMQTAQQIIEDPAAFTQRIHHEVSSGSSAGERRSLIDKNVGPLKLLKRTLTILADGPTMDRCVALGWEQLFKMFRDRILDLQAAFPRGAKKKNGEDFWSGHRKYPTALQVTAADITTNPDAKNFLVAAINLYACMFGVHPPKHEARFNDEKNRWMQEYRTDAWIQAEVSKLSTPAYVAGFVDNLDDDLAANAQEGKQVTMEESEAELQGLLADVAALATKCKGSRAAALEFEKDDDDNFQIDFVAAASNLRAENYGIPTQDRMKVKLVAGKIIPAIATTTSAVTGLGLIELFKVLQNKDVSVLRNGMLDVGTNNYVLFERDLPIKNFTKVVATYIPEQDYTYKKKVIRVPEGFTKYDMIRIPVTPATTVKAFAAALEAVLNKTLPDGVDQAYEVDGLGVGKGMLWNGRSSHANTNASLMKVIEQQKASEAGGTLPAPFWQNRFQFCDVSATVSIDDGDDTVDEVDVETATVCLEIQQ

[3] = target: T2, Aspartate--tRNA(Asp/Asn) ligase (Mycobacterium tuberculosis (strain ATCC 25618 / H37Rv)) (UniProt P9WFW3); test: Assay for Asp RNA synthetase-1 from Mycobacterium tuberculosis; type: functional; conditions: 30 µM; further: in the data most compounds retested in dose-response had high values
T2 sequence (whole entry): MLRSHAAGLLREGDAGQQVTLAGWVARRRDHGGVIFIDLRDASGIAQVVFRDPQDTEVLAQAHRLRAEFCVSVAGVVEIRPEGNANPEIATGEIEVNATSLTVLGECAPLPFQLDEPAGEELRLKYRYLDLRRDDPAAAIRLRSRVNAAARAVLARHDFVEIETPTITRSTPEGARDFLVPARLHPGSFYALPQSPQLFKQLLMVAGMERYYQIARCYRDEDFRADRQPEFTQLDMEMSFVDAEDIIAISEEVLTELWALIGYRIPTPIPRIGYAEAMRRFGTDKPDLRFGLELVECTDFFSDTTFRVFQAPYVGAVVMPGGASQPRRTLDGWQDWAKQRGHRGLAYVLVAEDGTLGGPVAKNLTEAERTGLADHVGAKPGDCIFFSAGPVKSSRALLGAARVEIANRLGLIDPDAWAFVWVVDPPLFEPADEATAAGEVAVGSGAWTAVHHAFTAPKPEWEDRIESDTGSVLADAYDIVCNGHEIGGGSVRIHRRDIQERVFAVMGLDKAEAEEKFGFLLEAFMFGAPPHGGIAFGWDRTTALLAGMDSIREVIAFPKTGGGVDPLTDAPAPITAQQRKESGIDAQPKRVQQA

[4] = target: AMP-activated protein kinase, AMPK (Homo sapiens) (UniProt P54646+O43741+P54619+Q9UGJ0+Q9Y478+Q13131+Q9UGI9); test: AMP-dependent Kinase enzyme assay. An in vitro enzyme assay that detects ADP turnover that is directly proportional to AMPK activity. This uses naive AMPK that is activated during the assay with MK-8722; type: functional; conditions: 30 µM
[5] = target: Sialic acid-binding Ig-like lectin 9 (Homo sapiens) (UniProt Q9Y336); test: Hs-Siglec9 ALPHAscreen SOP 20170721; conditions: 10 µM
Trypanosoma cruzi = test: Trypanosoma cruzi phosphomannomutase and mannose-1-phosphate guanylyltransferase assay; type: functional; conditions: 10 µM
[6] = target: T3, Arginase-2, mitochondrial (Homo sapiens) (UniProt P78540); test: in vitro enzyme assay to detect the production of urea directly proportional to the activity of Arginase II; type: functional; conditions: 33.3 µM; further: in the data most compounds retested in dose-response had high values
T3 sequence (whole entry): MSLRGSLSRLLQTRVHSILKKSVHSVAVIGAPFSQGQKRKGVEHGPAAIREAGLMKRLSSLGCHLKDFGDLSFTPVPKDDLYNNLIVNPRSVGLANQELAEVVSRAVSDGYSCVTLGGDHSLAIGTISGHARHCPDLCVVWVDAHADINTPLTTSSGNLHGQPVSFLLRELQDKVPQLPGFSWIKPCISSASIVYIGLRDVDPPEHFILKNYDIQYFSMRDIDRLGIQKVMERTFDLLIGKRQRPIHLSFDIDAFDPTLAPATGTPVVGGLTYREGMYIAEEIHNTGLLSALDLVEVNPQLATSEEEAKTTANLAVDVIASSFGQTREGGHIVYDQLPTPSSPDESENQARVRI

[7] = target: T4, Proteasome subunit beta (Trypanosoma cruzi) (UniProt O96673); test: Trypanosoma cruzi proteasome chymotrypsin-like activity (TcProtChymo) assay.; further: in the data most compounds retested in dose-response had high values; type: functional; conditions: 9.37 µM
T4 sequence (whole entry): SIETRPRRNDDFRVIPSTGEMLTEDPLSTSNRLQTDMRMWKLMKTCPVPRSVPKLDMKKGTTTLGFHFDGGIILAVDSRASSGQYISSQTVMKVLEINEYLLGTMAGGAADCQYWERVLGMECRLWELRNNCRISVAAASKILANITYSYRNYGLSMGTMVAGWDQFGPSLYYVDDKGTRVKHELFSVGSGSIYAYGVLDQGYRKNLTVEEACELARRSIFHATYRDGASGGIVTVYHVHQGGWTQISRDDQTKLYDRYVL

Homo sapiens = organism: Homo sapiens; test: To identify inhibition of the IFN signalling (Jak-Stat) pathway via expression of an eGFP reporter gene under the control of an IFN-stimulated response element (ISRE) containing MxA promoter.; type: functional; conditions: 30 µM
[8] = target: Shiga toxin 2 (Escherichia coli O157:H7) (UniProt P09385+P09386); test: E. coli 0.157:H7 Shiga Toxin SOP - stx2 screening assay; type: functional; conditions: 30 µM
[9] = target: T5, Tyrosyl-tRNA synthetase, putative (Trypanosoma cruzi (strain CL Brener)) (UniProt Q4DSP6); test: Trypanosoma cruzi tyrosyl tRNA synthetase (TcYRS) _High Tyrosine SOP; type: functional; conditions: 30 µM; further: in the data most compounds retested in dose-response had high values
T5 sequence (whole entry): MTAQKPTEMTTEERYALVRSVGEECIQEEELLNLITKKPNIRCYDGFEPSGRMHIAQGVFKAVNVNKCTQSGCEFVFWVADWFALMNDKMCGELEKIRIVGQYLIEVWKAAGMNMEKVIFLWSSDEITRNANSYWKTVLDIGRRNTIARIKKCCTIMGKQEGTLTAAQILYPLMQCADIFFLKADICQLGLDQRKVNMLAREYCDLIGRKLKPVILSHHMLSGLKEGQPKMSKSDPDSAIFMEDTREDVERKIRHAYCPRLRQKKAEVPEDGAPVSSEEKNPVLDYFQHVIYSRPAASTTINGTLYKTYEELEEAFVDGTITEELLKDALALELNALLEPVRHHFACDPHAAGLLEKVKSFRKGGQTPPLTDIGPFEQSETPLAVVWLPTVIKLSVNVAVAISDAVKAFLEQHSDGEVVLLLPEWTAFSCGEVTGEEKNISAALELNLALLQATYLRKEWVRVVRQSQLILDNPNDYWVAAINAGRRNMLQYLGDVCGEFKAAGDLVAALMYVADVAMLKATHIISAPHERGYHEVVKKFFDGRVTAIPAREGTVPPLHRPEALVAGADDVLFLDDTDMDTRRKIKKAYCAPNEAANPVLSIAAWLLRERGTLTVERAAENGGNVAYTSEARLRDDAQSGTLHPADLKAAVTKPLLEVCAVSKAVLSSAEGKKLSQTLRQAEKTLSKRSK

[10] = target: T5, Tyrosyl-tRNA synthetase, putative (Trypanosoma cruzi (strain CL Brener)); test: Trypanosoma cruzi tyrosyl tRNA synthetase (TcYRS) SOP; type: functional; conditions: 30 µM
[11] = target: Chromo domain-containing protein 1 (Saccharomyces cerevisiae (strain ATCC 204508 / S288c) (Baker's yeast)) (UniProt P32657); test: ScCHD-1 Enzyme Inhibition Assay; type: functional; conditions: 30 µM; further: in the data most compounds retested in dose-response had high values
Sequence of Chromo domain-containing protein 1 (Saccharomyces cerevisiae (strain ATCC 204508 / S288c) (Baker's yeast)) (P32657 whole entry, the tested form may be a part): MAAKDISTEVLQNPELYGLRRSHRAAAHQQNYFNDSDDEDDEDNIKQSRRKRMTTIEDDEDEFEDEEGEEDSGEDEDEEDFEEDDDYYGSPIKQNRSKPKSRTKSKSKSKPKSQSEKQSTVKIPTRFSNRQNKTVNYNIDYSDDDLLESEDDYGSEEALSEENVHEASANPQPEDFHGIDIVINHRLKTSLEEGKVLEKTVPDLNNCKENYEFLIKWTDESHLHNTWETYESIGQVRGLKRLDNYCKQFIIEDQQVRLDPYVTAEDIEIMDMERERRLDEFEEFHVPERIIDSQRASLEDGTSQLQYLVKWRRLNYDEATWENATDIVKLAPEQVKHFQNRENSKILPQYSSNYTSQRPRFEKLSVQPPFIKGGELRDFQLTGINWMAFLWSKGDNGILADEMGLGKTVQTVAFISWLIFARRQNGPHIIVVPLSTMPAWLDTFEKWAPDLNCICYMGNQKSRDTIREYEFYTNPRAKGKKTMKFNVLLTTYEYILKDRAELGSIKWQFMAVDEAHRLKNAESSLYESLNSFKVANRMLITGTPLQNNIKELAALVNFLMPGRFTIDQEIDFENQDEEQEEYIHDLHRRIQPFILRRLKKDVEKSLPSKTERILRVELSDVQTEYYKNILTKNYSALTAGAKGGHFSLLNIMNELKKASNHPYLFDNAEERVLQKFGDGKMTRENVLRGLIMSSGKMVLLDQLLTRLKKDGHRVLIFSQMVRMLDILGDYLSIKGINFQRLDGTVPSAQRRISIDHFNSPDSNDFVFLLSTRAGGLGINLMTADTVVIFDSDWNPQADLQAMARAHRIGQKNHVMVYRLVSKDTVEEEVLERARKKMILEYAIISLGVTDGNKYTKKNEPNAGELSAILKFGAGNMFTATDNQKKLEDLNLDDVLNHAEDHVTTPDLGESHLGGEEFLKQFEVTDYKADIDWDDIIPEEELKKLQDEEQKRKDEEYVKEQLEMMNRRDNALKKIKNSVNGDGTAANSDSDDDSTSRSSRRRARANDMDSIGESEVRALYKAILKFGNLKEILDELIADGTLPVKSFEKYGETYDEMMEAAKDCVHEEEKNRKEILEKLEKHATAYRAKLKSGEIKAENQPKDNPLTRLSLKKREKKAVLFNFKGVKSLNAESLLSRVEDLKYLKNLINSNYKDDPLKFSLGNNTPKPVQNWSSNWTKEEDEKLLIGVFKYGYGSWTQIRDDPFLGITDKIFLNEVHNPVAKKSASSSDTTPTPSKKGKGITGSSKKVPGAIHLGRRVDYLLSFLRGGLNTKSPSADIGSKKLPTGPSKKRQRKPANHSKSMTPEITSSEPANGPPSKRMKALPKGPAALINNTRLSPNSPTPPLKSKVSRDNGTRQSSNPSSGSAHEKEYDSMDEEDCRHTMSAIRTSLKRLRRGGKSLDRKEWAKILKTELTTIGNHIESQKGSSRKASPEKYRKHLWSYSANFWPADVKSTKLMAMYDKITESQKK

Sequence of Protein translocase subunit SecA (Escherichia coli (strain K12)) (P10408 whole entry): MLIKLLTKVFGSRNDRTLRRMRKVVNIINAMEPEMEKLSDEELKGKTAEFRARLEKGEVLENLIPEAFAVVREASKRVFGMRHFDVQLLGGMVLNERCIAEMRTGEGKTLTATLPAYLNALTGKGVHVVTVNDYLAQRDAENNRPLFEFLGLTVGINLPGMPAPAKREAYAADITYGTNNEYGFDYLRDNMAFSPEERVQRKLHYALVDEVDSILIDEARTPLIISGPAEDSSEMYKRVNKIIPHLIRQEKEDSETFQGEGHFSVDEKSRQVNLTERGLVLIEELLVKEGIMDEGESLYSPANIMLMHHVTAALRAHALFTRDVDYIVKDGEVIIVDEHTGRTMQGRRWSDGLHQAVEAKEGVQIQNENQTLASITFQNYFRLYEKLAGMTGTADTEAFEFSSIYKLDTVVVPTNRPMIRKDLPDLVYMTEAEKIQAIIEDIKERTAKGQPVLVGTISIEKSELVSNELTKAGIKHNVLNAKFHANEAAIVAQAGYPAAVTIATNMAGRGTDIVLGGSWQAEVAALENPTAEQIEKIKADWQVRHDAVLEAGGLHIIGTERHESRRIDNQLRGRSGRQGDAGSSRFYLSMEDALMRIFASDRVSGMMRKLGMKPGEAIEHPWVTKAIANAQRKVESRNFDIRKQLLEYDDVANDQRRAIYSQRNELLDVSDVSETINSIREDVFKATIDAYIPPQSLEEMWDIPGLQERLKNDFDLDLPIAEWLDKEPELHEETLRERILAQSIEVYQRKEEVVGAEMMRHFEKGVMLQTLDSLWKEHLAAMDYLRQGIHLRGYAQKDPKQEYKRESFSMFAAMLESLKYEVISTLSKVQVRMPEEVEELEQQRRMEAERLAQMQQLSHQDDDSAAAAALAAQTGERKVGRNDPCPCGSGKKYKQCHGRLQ
Sequence of Sialic acid-binding Ig-like lectin 9 (Homo sapiens) (Q9Y336 whole entry): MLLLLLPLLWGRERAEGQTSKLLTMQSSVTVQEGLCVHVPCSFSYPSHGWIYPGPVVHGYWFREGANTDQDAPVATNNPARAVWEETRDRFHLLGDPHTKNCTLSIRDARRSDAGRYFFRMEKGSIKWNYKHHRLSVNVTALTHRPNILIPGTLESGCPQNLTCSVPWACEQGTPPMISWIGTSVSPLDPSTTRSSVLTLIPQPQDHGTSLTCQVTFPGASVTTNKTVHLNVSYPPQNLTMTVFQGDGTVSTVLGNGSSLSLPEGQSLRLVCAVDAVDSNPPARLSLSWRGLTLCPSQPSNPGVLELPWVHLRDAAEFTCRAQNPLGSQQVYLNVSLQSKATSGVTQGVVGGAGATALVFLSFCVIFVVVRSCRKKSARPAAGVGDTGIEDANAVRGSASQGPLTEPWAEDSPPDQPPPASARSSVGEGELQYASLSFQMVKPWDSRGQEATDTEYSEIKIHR

Row | Structure (SMILES) | Percent Effect [1] | Percent Effect [2] | Percent Effect [3] | Percent Effect [4] | Percent Effect [5] | Percent Effect (Trypanosoma cruzi) | Percent Effect [6] | Percent Effect [7] | Percent Effect (Homo sapiens) | Percent Effect [8] | Percent Effect [9] | Percent Effect [10] | Percent Effect [11]
1 | c1ccc(CO[C@@H]2CO[C@@]3(CCN(Cc4ccccn4)C3)C2)nc1 | -5.26% | 6.67% | 0.581% | 5.55% | 4.84% | -1.18% | 4.75% | 6.84% | -42% | -15.8% | 5.29% | 5.13% | -3.05%
2 | CN1CCCC(c2n[nH]c3ncccc23)C1 (stereo not given) | -3.58% | -1.35% | -7.01% | 6.99% | 2.48% | -0.198% | -0.232% | 5.93% | -5.01% | 1.35% | 2.15% | 1.3% | 6.39%
3 | CCOCC(O)CN1CCN(C(=O)Cc2ccc3c(c2)CCO3)CC1 (stereo not given) | 1.74% | 10.5% | 0.3% | 2.16% | 5% | -3.76% | 6.51% | 21.4% | 19.4% | 30.7% | 3.43% | 12.2% | -2.97%
4 | O=C(Nc1cccnc1)[C@H]1CN(Cc2nccs2)C[C@H]2OCC[C@@H]12 | -4.22% | 2.67% | -1.01% | 6.75% | -6.59% | -0.591% | -0.233% | 3.61% | 15% | -17.1% | -2.13% | -6.41% | 2.83%
5 | c1cncc(CO[C@H]2CC[C@H]3[C@@H]2OCCN3C2CCOCC2)c1 | 1.26% | 2.74% | 0.0456% | -4.02% | 5.81% | 7.14% | -0.399% | 4.37% | -1.77% | -20.6% | 3.12% | 8.64% | 1.15%
6 | CN(C)c1ncc2c(n1)C1(CCN(Cc3ccccc3)C1)COC2 (stereo not given) | -2.14% | -5.48% | -5.72% | 3.1% | 1.95% | 2.78% | 1.2% | 10.9% | -0.512% | -67% | 5.21% | 3.7% | -6.91%
7 | Cc1cc(CN2CC[C@H]3C[C@H](c4nccs4)O[C@@H]3C2)no1 | 2.63% | -2.7% | -1.08% | 5.99% | 4.06% | -1.47% | 0.319% | 12.9% | -4.4% | 3.88% | 0% | 0% | 7.66%
8 | c1ccc(CN2C[C@@H]3OCCN(CC4CCCO4)[C@@H]3C2)nc1 (stereo not given in full) | -4.3% | 10.8% | -0.749% | -3.75% | 1.76% | 4.01% | 15% | 15.5% | 22.6% | 4.43% | 7.57% | 15.4% | -4.89%
9 | CC(C)CN1CCC2(CC1)C(=O)Nc1ccc(C(=O)N(C)C)cc12 | -4.79% | 5.41% | -0.578% | -2.95% | -1.19% | -3.81% | 0.248% | 8.67% | 7.43% | 5.38% | 4.3% | 8.64% | -2.28%
10 | O=C(N[C@H]1CN[C@H]2CCCO[C@H]21)c1cccnc1 | 1.71% | 16.4% | -0.775% | -3.57% | 7.91% | 5.36% | -2.4% | 9.33% | 8.46% | -2.82% | 8.33% | 11.1% | -3%
